An excerpt weighted towards active compounds, which were near 2.9% of everything screened.
Mm-Cpn inhibitor: Inhibitors of TCP-1 ring complex (TRiC) of Methanococcus maripaludis (MmCpn): qHTS | Potency, µM (doses to about 76.9 µM), for inactives: at the highest dose activity, negative = inhibition, most hits filed as inhibitors | 0.031% of 330,000 active | Chaperonin Mm-Cpn (Methanococcus maripaludis) | purified Mm-Cpn ATPase, ADP Transcreener TR-FRET; active means well fitted inhibition curve with a large enough effect; inconclusive means small, poorly fitted or top-dose-only effect; further: potency means the concentration at half of the fitted maximal effect; on the % scale 0 is the no-effect control and ±100 the full control effect; nearly all actives have a fitted effect of over 80% in size
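25 nM Mm-CPN + cpd, 10 min 37°C; + 10 uM ATP, 30 min 37°C; buffer 30 mM Tris pH 7.4, 100 mM KCl, 5 mM MgCl2, 1 mM DTT; Transcreener ADP HTRF detection 30 min RT.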
Rango dissoc inh: qHTS Assay for Inhibitors of RanGTP induced Rango (Ran-regulated importin-beta cargo) - Importin beta complex dissociation; 0.071% of 340,000 active; Snurportin-1 (Homo sapiens) + GTP-binding nuclear protein Ran (Homo sapiens) + Importin …; Potency, µM (doses to about 46.1 µM), inactives show top-dose activity change, negative = inhibition; Biochemical FRET Rango-importin beta, RanGTP-induced dissociation; further: potency means the concentration at half of the fitted maximal effect; % of control where 0% means no effect; nearly all actives have a fitted effect of over 45% in size
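Rango/importin beta premix (0.1/0.25 uM final), PBS + 1 mM DTT + 0.02% Tween-20 + 0.1% BSA; cpd 5 min RT; FRET pre-read; + RanGTP-RCC1 (0.6 uM Ran, 2 mM GTP, 0.2 uM RCC1); 45 min RT; FRET post-read, ex 430, em 486/530 nm.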
PTAP TSG101 blk: qHTS Assay for Iinhibitors of HIV-1 Budding by Blocking the Interaction of PTAP/TSG101; Fluorescence polarization, FITC-PTAP peptide / Tsg101 binding; Potency, µM (top dose mostly 115 µM), for the others: at the top dose activity change, negative = inhibition, most hits filed as inhibitors; 340,000 tested, under 10 active; AID 493005, 2010; active means well fitted inhibition curve with a large enough effect in the main read-out, with a control signal flat, not every such curve was filed as active; inconclusive means small, poorly fitted or top-dose-only effect, or effect the other way, or a change in a side signal; inactive means no such curve, though single readings can be large or run the other way; further: potency means the concentration at half of the fitted maximal effect; % of control where 0% means no effect
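FP read-out: FITC-PTAP peptide, 50 nM final, binding Tsg101 binding domain, 10 uM final; 20 min, r.t.; 10 mM HEPES pH 7.5, 0.15 M NaCl, 0.01% Tween 20, 3 mM EDTA, 0.1 mM TCEP.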
D3 ag: qHTS of D3 Dopamine Receptor Agonist: qHTS | AID 652048, 2013 | 0.58% of 410,000 active | D3R DiscoveRx beta-arrestin cells, luminescence, 90 min | max activation, %; in the data active means max activation above about 30%; further: 0% is about no effect
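Agonist-mode cell screen: cells plated at 1500/well and incubated overnight at 37 °C, then exposed to library compounds for 90 min at 37 °C. Detection reagent was added for 30–60 min at room temperature, and luminescence was read.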
DRD3 antagonist: qHTS of D3 Dopamine Receptor Antagonist: qHTS; D(3) dopamine receptor (Homo sapiens), P35462; D3R cells, DiscoveRx beta-arrestin luminescence, antagonist mode; hits give low values; max response, negative = inhibition, %; 2.5% of 360,000 active; AID 652054, 2013; in the data active means max response below about -50%; inconclusive means no clear call, values can overlap the other calls; further: on the % scale 0 is the no-effect control and ±100 the full control effect
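Cells plated overnight at 1500 cells/well, then exposed to library compounds with dopamine controls for 90 minutes at 37 degrees C. DiscoveRx reagent added for 30–60 minutes at room temperature; luminescence read, quantitative HTS format.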
Rango-impB inh: qHTS Assay for Inhibitors of Rango (Ran-regulated importin-beta cargo) - Importin beta complex formation | 0.031% of 340,000 active | AID 540263, 2011 | Rango CFP/YFP FRET sensor + importin beta, 45 min | Importin subunit beta-1 (Homo sapiens), Q14974 | Potency, µM (top dose mostly 92.2 µM), inactives show at the top dose inhibition of complex formation;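 further: potency means the concentration at half of the fitted maximal effect; 0% = DMSO wells and 100% = buffer wells lacking importin beta; nearly all actives have a fitted effect of over 15% in size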
Target sequence (Q14974 whole entry, looked up): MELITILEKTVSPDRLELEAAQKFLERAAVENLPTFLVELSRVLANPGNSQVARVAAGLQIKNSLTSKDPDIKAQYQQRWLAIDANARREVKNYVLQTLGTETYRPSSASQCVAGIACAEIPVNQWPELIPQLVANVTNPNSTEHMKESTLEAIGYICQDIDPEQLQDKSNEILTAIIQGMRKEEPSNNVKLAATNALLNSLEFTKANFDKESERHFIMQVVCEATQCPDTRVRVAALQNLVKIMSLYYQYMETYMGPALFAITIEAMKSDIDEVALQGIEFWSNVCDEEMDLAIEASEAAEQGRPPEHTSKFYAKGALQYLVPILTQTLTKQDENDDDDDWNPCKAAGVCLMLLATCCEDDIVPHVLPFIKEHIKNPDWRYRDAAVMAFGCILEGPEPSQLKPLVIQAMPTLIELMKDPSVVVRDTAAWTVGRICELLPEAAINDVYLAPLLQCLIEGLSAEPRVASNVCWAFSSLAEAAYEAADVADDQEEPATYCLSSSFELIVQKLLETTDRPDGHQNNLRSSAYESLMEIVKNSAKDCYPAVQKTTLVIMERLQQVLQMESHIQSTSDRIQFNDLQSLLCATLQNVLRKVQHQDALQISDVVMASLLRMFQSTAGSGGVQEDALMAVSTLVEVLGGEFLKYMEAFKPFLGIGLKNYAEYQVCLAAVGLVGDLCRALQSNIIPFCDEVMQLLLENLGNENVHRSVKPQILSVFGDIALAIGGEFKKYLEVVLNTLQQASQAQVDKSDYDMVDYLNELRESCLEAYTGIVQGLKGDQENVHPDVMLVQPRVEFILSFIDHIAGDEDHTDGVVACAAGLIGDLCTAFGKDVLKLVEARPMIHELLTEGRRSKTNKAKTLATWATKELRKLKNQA
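Inhibition scored from the CFP 486 nm/YFP 530 nm FRET ratio 45 min after adding 0.125 microM importin beta to 50 nM Rango biosensor preincubated 5 min with compound (room temperature, PBS with DTT, Tween-20, BSA). No-importin wells as positive control.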
Numbers without * were called inactive; ? = inconclusive; · = no result given. Unless noted, the call rests on the fitted dose curve.

SMILES	Mm-Cpn inhibitor	Rango dissoc inh	PTAP TSG101 blk	D3 ag	DRD3 antagonist	Rango-impB inh
COCCNS(=O)(=O)c1ccc(C2CNC(=O)C2)cc1 (stereo unspecified)	0%	-10%	-1%	3	7	-4%
Cn1ccnc1Sc1cc(NCCCO)c([N+](=O)[O-])c2nonc12	-2%	1%	2%	-20	-112*	-5%
CC(=O)CCc1oc2c([N+](=O)[O-])cccc2c1-c1ccc(C)o1	0%	65%	-5%	-4	-5	-3%
O=C(O)c1ccc(C2CCCCC2)cn1	1%	20%	-1%	-9	-95*	0%
CC1Cc2ccccc2N1C(=O)Cn1nnc(-c2ccccc2NC(=O)C2CCC2)n1 (stereo unspecified)	0%	-12%	-9%	9	-98*	1%
O=[N+]([O-])c1ccc(Nc2ccccc2)c2nonc12	-3%	20%	-3%	-7	-24	1%
CCN1C(C(=O)c2ccccc2)=C(OC(=O)COc2ccccc2)c2ccccc2S1(=O)=O	·	·	·	-12	·	·
Cc1ccc(CN2C(=O)C(Cc3ccccc3)Nc3ncnc(N4CCOCC4)c32)cc1 (stereo unspecified)	·	·	·	-9	-58*	·
O=C1CN2C(=Nc3ccc(Br)cc3C2c2ccccc2)CCN1 (stereo unspecified)	0%	-13%	-9%	-2	0	2%
COc1ccccc1C(CNC(=O)CN(C)S(=O)(=O)c1ccc(C)cc1)N1CCCC1 (stereo unspecified)	?	4%	-4%	-5	3	0%
CC(C)NCCOCCSc1ccc(Cl)cc1	-1%	-1%	-6%	-9	-84*	6%
N#Cc1c(-c2ccccc2)nc(-c2ccncc2)[nH]c1=O	-5%	-6%	3%	4	11	-2%
COc1ccc(C(=O)NCC(c2ccco2)N(C)C)cc1S(=O)(=O)NCc1ccc(Cl)cc1 (stereo unspecified)	-3%	-21%	-1%	-21	-97*	-1%
CCOc1ccccc1OCCOCCOc1ccccc1[N+](=O)[O-]	1%	-8%	-1%	3	7	-1%
COC(=O)C1CCN(Cc2cc(=O)oc3cc(OC)ccc23)CC1	1%	-11%	0%	34*	-16	-1%
Cc1nc2ncnn2c(C)c1Cc1ccccc1Cl	0%	-2%	-3%	5	-82*	0%
CCOc1cccc(CN2CCCC(N3CCN(c4cccc(Cl)c4)CC3)C2)c1O (stereo unspecified)	-1%	14%	-4%	24	-24	1%
CCc1ccccc1NC(=O)c1ccc2c(c1)N(Cc1cccc(Cl)c1)C(=O)c1ccccc1S2(=O)=O	·	·	·	-1	·	·
CC(=O)c1ccc(S(=O)(=O)NC2CC(=O)N(c3ccc(C)c(C)c3)C2)cc1 (stereo unspecified)	-1%	37%	-1%	-4	7	3%
O=C(NCC(c1ccco1)N1CCc2ccccc2C1)C(=O)Nc1ccccc1 (stereo unspecified)	-2%	11%	-1%	-34	-90*	0%
CCN(CC)CCSc1nnc2c3ccccc3n(Cc3ccccc3)c2n1	-1%	19%	-5%	-23	-93*	0%
O=C(Nc1ccc(S(=O)(=O)Nc2nccs2)cc1)c1cc(-c2ccccc2Cl)nc2ccccc12	-4%	-11%	-5%	2	-85*	1%
CN(C)CCOC(=O)C12CC3(C)CC(C)(CC(C)(C3)C1)C2	-1%	-8%	-12%	-23	-84*	-2%
CCOC(=O)[C@@H]1[C@H]2COc3ccc(Br)cc3[C@H]2N2C(=O)N(c3ccc(OC)cc3)C(=O)[C@]12C	1%	1%	-5%	-14	-62*	0%
CC1(Br)C(Sc2ccccc2[N+](=O)[O-])=Nc2ccccc21 (stereo unspecified)	·	·	·	-13	-51*	·
SMILES	Mm-Cpn inhibitor	Rango dissoc inh	PTAP TSG101 blk	D3 ag	DRD3 antagonist	Rango-impB inh
CC(Sc1nc2cc(Cl)ccc2s1)C(=O)Nc1cccc(S(=O)(=O)N2CCOCC2)c1 (stereo unspecified)	-5%	18%	-6%	-14	7	-4%
Cc1cccc(C(C)(C)C)c1OCCN1CCCC1	-8%	20%	1%	-36	-93*	3%
CCc1ccc2[nH]c(O)c(N=NC3=NC(=O)CS3)c2c1	-6%	-11%	-5%	-5	-6	7%
COc1ccc(C(=O)C2CCCN(C(=O)c3cccc(Cl)c3F)C2)cc1OC (stereo unspecified)	0%	8%	-4%	6	-2	1%
Cc1ccc(NC(=O)c2ccc(-n3cccn3)c([N+](=O)[O-])c2)cc1	0%	1%	-10%	-8	-53*	2%
O=C(N/N=C/c1ccc(O)cc1O)C(=O)N/N=C/c1ccc(O)cc1O	-1%	?	-2%	40*	5	?
COc1cccc(C(O)c2nc(-c3ccccc3C)cs2)c1 (stereo unspecified)	·	·	·	5	-8	·
CC(C)C[C@H](NC(=O)c1nc[nH]c1C(=O)NCc1ccccc1)C(=O)OCc1ccccc1	·	4%	-5%	-4	-53*	0%
Cc1cc(-c2nn(-c3ccccc3F)cc2CN2CCN(c3ccccn3)CC2)c(C)s1	-2%	-4%	0%	-19	-79*	-3%
COC(=O)c1cc(Cl)c(N)cc1OC	-2%	-14%	-4%	-3	-11	3%
COc1cc(C(=O)N2CCN(CCc3ccccn3)CC2)cc(OC)c1OC	·	·	·	-8	·	·
COc1ccccc1-c1cc(C(=O)NC(C)C)no1	2%	0%	-4%	-12	-21	-7%
O=C1CCC[C@@H]2C[C@@]3(C[C@@H]4CCN1[C@H]24)Nc1cc([N+](=O)[O-])ccc1NC3=NC1CCCCC1	·	-9%	0%	-43	?	10%
Cc1cncn1CCc1nc2c3ccccc3nc(SCC(=O)Nc3ccccc3F)n2n1	·	·	·	4	·	·
C/C(=N\NC(=O)C(C)Oc1ccc([N+](=O)[O-])cc1)c1ccccn1 (stereo unspecified)	1%	9%	-2%	-90	-106*	0%
S=C1NCCc2ccc(Cl)cc2C1c1ccccc1Cl (stereo unspecified)	0%	-5%	4%	-2	-71*	0%
